Laboratory results taken from PubChem BioAssay (Tox21).
Records with an inconclusive call do not appear. Calls of active or inactive are those of the source. Calls come from the whole dose curve.

Assay: qHTS assay to identify small molecule agonists of H2AX - cell viability counter screen (AID 1224847); note: nearly all actives have a fitted effect of over 30% in size; for activity change, negative = cytotoxicity: top concentration of the series differs between compounds
Conditions: CHO-K1 viability, CellTiter-Glo luminescence, 3 h; series mostly up to 154 µM; activity change, negative = cytotoxicity: at the top concentration
Text: National Center for Advancing Translational Sciences [NCATS]
NIH Chemical Genomics Center [NCGC]
U.S. Environmental Protection Agency [EPA]
National Institutes of Environmental Health Sciences [NIEHS]
National Toxicology Program [NTP]
U.S. Food and Drug Administration [FDA]
HTRF phospho-H2AX (Ser139) assay (Cisbio Bioassays, US) enables the quantitative detection of the histone variant H2AX when phosphorylated on serine 139. When double-stranded DNA breaks, either by ionizing radiation or endogenous physiological processes, H2AX becomes phosphorylated at Ser139. This phospho-Ser139 serves as a sensitive biomarker for the detection of such breaks, localizing the site of DNA repair. So, HTRF phospho-H2AX Ser139 is a pertinent assay to study genome stability, the cell cycle, DNA repair, and it serves as a biomarker for cancer, and to understand aging. Wild type CHO-K1 cells were used to identify the inducers of Phospho-H2AX Ser 139 from the Tox21 compound collections. Also cytotoxicity of the Tox21 10K compound library against the CHO-K1 cell line was tested by measuring the cell viability using CellTiter-Glo assay (Promega, Madison, WI).
Tox21 Assay Protocol Summary:
The CHO-K1 cells suspended in culture medium containing 10% FBS were dispensed at 1000 cells/ 3 ul/well in 1536-well white wall/solid bottom plates (Greiner Bio-One North America, NC) using a Multidrop Combi (Thermo Fisher Scientific Inc., Waltham, MA). After the assay plates were incubated at 37C overnight, 23 nl of compounds at 15 concentrations (from 5-48 columns) or positive control (from 1 to 4 columns) were transferred to the assay plates using a Pintool station (Wako, San Diego, CA) into each well resulting in a final DMSO concentration of 0.76%. After 3hr incubation at 37C, 3 uL/well CellTiter-Glo luminescent cell viability reagent (Promega Corporation, Madison, WI) was added using a Flying Reagent Dispenser (FRD) (Aurora Discovery, CA). After incubation at room temperature for 30 min, the luminescence intensity was read using a ViewLux plate reader (PerkinElmer, Waltham, MA).
% is set by controls: 0 for no effect and ±100 for the full control effect; potency is the fitted concentration of half-maximal effect.

**Q.** Which “activity change, negative = cytotoxicity” value does the source give for `Clc1cccc(Cl)n1` here?
**A.** The value was 0.957% (inactive).

**Q.** With `SC1CCCCC1` as the molecule, how does the “activity change, negative = cytotoxicity” value read?
**A.** The value was 3.86% (inactive).

**Q.** Which “activity change, negative = cytotoxicity” value does the source give for `CC1=CC[C@@H](C(C)(C)O)CC1` here?
**A.** Its value is -0.558% (inactive).

**Q.** With `CCCCCCCCCCCCS(=O)(=O)Cl` as the molecule, how does the activity change, negative = cytotoxicity read?
**A.** Its activity change, negative = cytotoxicity is 2.47% [at 31.6 µM] (inactive).

**Q.** For `CCCCCCCCCCCCCCCCC(C(=O)O)C(O)(CC(=O)O)C(=O)O` (stereo not given), which “activity change, negative = cytotoxicity” value is on record?
**A.** Its value is -9.42% [at 70.9 µM] (inactive).

**Q.** For `O=C1OC(=O)c2cc(-c3ccc4c(c3)C(=O)OC4=O)ccc21`, which “activity change, negative = cytotoxicity” value is on record?
**A.** The value was 1.7% (inactive).

**Q.** Which “activity change, negative = cytotoxicity” value does the source give for `Cc1ccc(C=O)cc1` here?
**A.** The value was 4.24% [at 70.9 µM] (inactive).

**Q.** Which “activity change, negative = cytotoxicity” value does the source give for `CC(CC(C)(C)C)CC(C)(C)CC(C)(C)C` (stereo not given) here?
**A.** The value was 1.63% [at 70.9 µM] (inactive).

**Q.** For `CCCCCCCCOC(=O)c1cc(O)c(O)c(O)c1`, which Potency is on record?
**A.** The Potency was 89.8 µM (active).

**Q.** Which “activity change, negative = cytotoxicity” value does the source give for `CCCC(C)C=O` (stereo not given) here?
**A.** The value was -0.115% (inactive).

**Q.** For `CC/C=C(\C)C=O`, which “activity change, negative = cytotoxicity” value is on record?
**A.** Its value is 1.34% (inactive).

**Q.** Which Potency does the source give for `CC(C)c1ccc2sc3ccccc3c(=O)c2c1` here?
**A.** Its Potency is 50.5 µM (active).

**Q.** With `CCCCC/C=C\C=C\C(=O)OCC` as the molecule, how does the “activity change, negative = cytotoxicity” value read?
**A.** The value was 4.73% (inactive).

**Q.** For `CCOc1nc(F)cc2nc(S(=O)(=O)Nc3c(Cl)cccc3C(=O)OC)nn12`, which “activity change, negative = cytotoxicity” value is on record?
**A.** The value was -4.27% (inactive).

**Q.** With `CC1CCC(C(C)(C)O)CC1` (stereo not given) as the molecule, how does the “activity change, negative = cytotoxicity” value read?
**A.** Its value is -1.32% (inactive).

**Q.** With `CCN(CC)c1ccc(N=Nc2ccccc2)cc1` as the molecule, how does the Potency read?
**A.** Its Potency is 113 µM (active).

**Q.** Which “activity change, negative = cytotoxicity” value does the source give for `c1ccc2occc2c1` here?
**A.** The value was -0.235% (inactive).

**Q.** With `CCNc1nc(NC(C)(C)C)nc(OC)n1` as the molecule, how does the “activity change, negative = cytotoxicity” value read?
**A.** The value was 2.7% (inactive).

**Q.** Which Potency does the source give for `O[Si](c1ccccc1)(c1ccccc1)c1ccccc1` here?
**A.** The Potency was 101 µM (active).

**Q.** With `O=S(=O)(c1ccc(OCc2ccccc2)cc1)c1ccccc1O` as the molecule, how does the Potency read?
**A.** The Potency was 45 µM (active).

**Q.** Which “activity change, negative = cytotoxicity” value does the source give for `C=Cc1ccc(O)c(OC)c1` here?
**A.** Its value is -3.02% (inactive).

**Q.** For `CC(C)=NNC(N)=S`, which “activity change, negative = cytotoxicity” value is on record?
**A.** Its value is -0.439% (inactive).

**Q.** For `COC(=O)c1ccc([N+](=O)[O-])cc1`, which “activity change, negative = cytotoxicity” value is on record?
**A.** The value was -1.63% (inactive).

**Q.** With `CN(C)CCOc1ccc(/C(=C(/CCCl)c2ccccc2)c2ccccc2)cc1` as the molecule, how does the Potency read?
**A.** Its Potency is 94.3 µM (active).

**Q.** With `CC(C=O)c1ccccc1` (stereo not given) as the molecule, how does the “activity change, negative = cytotoxicity” value read?
**A.** Its value is 0.307% (inactive).

**Q.** Which “activity change, negative = cytotoxicity” value does the source give for `CCc1c(C)cc(N)c(CC)c1N` here?
**A.** The value was 9.82% (inactive).

**Q.** For `CCOC(=O)C1=NN(c2ccc(Cl)cc2Cl)C(C)(C(=O)OCC)C1` (stereo not given), which Potency is on record?
**A.** The Potency was 113 µM (active).

**Q.** With `O=C1CCC/C=C\CCCCCCCCCC1` as the molecule, how does the “activity change, negative = cytotoxicity” value read?
**A.** The value was -8.43% (inactive).

**Q.** Which Potency does the source give for `CN(C/C=C/c1ccccc1)Cc1cccc2ccccc12` here?
**A.** The Potency was 43.8 µM (active).

**Q.** For `O=c1cc[nH]cc1`, which “activity change, negative = cytotoxicity” value is on record?
**A.** The value was 1.9% (inactive).

**Q.** Which Potency does the source give for `O=C(CCCCCCCCc1cccnc1)N1CCC(C=C(c2ccccc2)c2ccccc2)CC1` here?
**A.** Its Potency is 50.5 µM (active).

**Q.** For `COc1cc2ncnc(Nc3cccc(Cl)c3)c2cc1OC`, which activity change, negative = cytotoxicity is on record?
**A.** Its activity change, negative = cytotoxicity is 1.51% [at 31.6 µM] (inactive).

**Q.** For `CCOC=C(C(=O)OCC)C(=O)OCC`, which “activity change, negative = cytotoxicity” value is on record?
**A.** The value was -0.211% (inactive).

**Q.** Which “activity change, negative = cytotoxicity” value does the source give for `Clc1ccc2c(Cl)ccnc2c1` here?
**A.** Its value is 1.23% (inactive).

**Q.** For `CCC(O)CO` (stereo not given), which “activity change, negative = cytotoxicity” value is on record?
**A.** The value was 0.0821% (inactive).

**Q.** For `C=C(C)CCO`, which “activity change, negative = cytotoxicity” value is on record?
**A.** Its value is 0.527% (inactive).

**Q.** Which “activity change, negative = cytotoxicity” value does the source give for `C=COCCCC` here?
**A.** The value was 0.96% (inactive).

**Q.** For `CC(C)(C)c1cc(CCC(=O)OCCSCCOC(=O)CCc2cc(C(C)(C)C)c(O)c(C(C)(C)C)c2)cc(C(C)(C)C)c1O`, which “activity change, negative = cytotoxicity” value is on record?
**A.** The value was -2.24% [at 70.9 µM] (inactive).

**Q.** With `CCOC(=O)[C@H](C)O` as the molecule, how does the “activity change, negative = cytotoxicity” value read?
**A.** Its value is -1.34% (inactive).

**Q.** With `CCCOC(=O)c1ccc(O)cc1` as the molecule, how does the “activity change, negative = cytotoxicity” value read?
**A.** The value was 3.56% (inactive).
